This passage reports growth results from PubChem BioAssay (NCI).

About 83,000 compounds went through this panel and 20% of them were active in at least one assay; those are over-represented in the sample as a whole.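 Single-dose data. Exposure time 48 hours. Values below 10 considered active.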 Unmarked numbers belong to inactive results. The source made the active and inactive calls.

This test relates to NCI-H522 lung. The test is described as follows: NCI-60 one-dose screen, 48 h (100 = growth as untreated, 0 = no growth, -100 = all killed). The settings on record: 10 µM. The protocol: Growth inhibition of the NCI-H522 human Non-Small Cell Lung tumor cell line is measured as a screen for anti-cancer activity. Cells are grown in 96 well plates and exposed to the test compound for 48 hours. Compounds are tested at a single concentration, which is 10^-5 M for most compounds. The reported endpoint is percent growth (GI% or GIPRCNT), where numbers from 0 - 100% represent growth inhibition, and numbers from -100% - 0 represent cell death. For example, a value of 40 represents 60% growth inhibition. A value of 0 means no net growth occurred over the course of the experiment. A value of -40 indicates 40% of cells at the beginning of the experiment died by the end of the experiment. A value of -100 means all cells are dead at the end of the experiment.
NCI-60 Human Tumor Cell Lines Screen was performed using the standard one-dose NCI protocol, which is described in more detail at https://dtp.cancer.gov/discovery_development/nci-60/default.htm.
Compounds with GIPRCNT values below 10 were considered active. Activity score was based on GIPRCNT using the following formula: […]
Score is 0 for GIPRCNT values of 100 or above, 50 for GIPRCNT values of 0, and 100 for GIPRCNT values of -100.
On to `NC(=NCCCCCCN=C(N)/N=C(\N)Nc1ccc(Cl)cc1)/N=C(\N)Nc1ccc(Cl)cc1`, for which the growth was -11.1% (active). Consider `O=C(O)CCC(=O)OC[C@@H](NC(=O)C(Cl)Cl)[C@H](O)c1ccc([N+](=O)[O-])cc1`, for which the growth was 91.7%.

Turning to `CC1C(=O)NC2=Nc3ccccc3C(=O)NN21` (stereo not given), the growth was 97.5%. `COc1cc2c(cc1OC)C(=O)/C(=C/c1cccc(OCC(=O)c3ccccc3)c1)C2`: the growth is 48.3%. Consider `COc1ccc2c(c1)CC/C(=C\c1ccc(OCC(=O)Nc3nc4ccccc4s3)cc1)C2=O`, for which the growth was 85.4%.

As for `C/C=C(/C(=C/C)c1ccc(O)cc1)c1ccc(O)cc1`, the growth was 55.3%. For `Nc1nc(SCc2cccnc2)c2ncn(C3OC(CO)C(O)C3O)c2n1` (stereo not given), the growth was 102%. Next, `COC(=O)c1c(NC(=O)CSc2nnnn2-c2ccc(OC)cc2)sc(C)c1C`: 91.1%. `COCCCNS(=O)(=O)c1ncnc2nc[nH]c12`: the growth is 119%. With `CC(=O)c1ccccc1NC(=O)C(C)(c1ccccc1)c1ccccc1`, the growth is 77.3%. `Cc1ccc(-c2cc(-c3ccccc3)n(-c3ccccc3)n2)cc1`: the growth is 79%. With `O=Cc1ccccc1C(=O)O`, the growth is 96.7%. The value for `Cc1cn(C(C=O)OC(C=O)CO)c(=O)[nH]c1=O` (stereo not given) was 98%; that for `CCSc1nc(-c2ccc(F)cc2)c(C#N)c(=O)[nH]1` was 96.8%; that for `Cc1c2oc3c(C)ccc(C(=O)OC(C)C4NC(=O)C(C(C)C)N(C)C(=O)CN(C)C(=O)C5CCCN5C(=O)C(C(C)C)NC4=O)c3nc-2c(C(=O)OC(C)C2NC(=O)C(C(C)C)N(C)C(=O)CN(C)C(=O)C3CCCN3C(=O)C(C(C)C)NC2=O)c(N)c1=O` (stereo not given) was -60.1% (active). For `Cc1cc(Cl)ccc1Nc1nc(C(F)(F)F)ccc1C(=O)N/N=C/c1ccc(Cl)cc1`, the growth was -17.6% (active). Regarding `COc1ccc(C2CC(c3ccc(Nc4ccnc5cc(Cl)ccc45)cc3)=NN2C(C)=O)cc1` (stereo not given), the growth is 67.3%. Regarding `Cc1cc(Br)c(C)cc1Br`, the growth was 96%. Take `O=C(COc1ccc(/C=C2\Oc3ccc4ccccc4c3C2=O)cc1)c1ccc(Cl)cc1`: the growth is 61.9%.

Regarding `O=C(NCCCl)NCCN1c2nc3ccccc3cc2Sc2cc3ccccc3nc21`, the growth was 55.4%.

For the molecule `O=C(NC1CCS(=O)(=O)C1)c1ccc(C(=O)c2ccccc2)cc1` (stereo not given), the growth was 90.9%. Consider `O=c1ncc(-c2ccc(C(F)(F)F)cc2)c(NC2CCCCCC2)[nH]1`, for which the growth was 29%.

Take `O=[N+]([O-])c1cc([N+](=O)[O-])c(N2CCCC2)cc1NN=C(c1ccc(O)cc1)c1ccc(O)cc1`: the growth is -42% (active). The value for `COc1ccc(C(=O)COc2cccc(/C=C3\CSc4ccc(Cl)cc4C3=O)c2)cc1` was 61.7%; that for `CC1CN(/N=C/c2ccc([N+](=O)[O-])o2)C(=N)O1` (stereo not given) was 87.8%; that for `N#Cc1ncc(-c2ccc(C(F)(F)F)cc2)c(NC2CCCCCC2)n1` was -4.74% (active).

In the case of `COc1ccc2[nH]c(=O)c(CNc3ccc(Nc4nccc(-c5ccc(Cl)cc5)n4)cc3)cc2c1`, the growth is 83.8%. The value for `COc1ccc(CNC(=O)c2c(C)n([O-])c3ccc(OC)cc3[n+]2=O)cc1` was -2.57% (active). The value for `COC(=O)C1CCN(S(=O)(=O)c2ccc(-c3ccccc3)cc2)CC1` was 99.8%; that for `CCSc1nc(Nc2ccc(S(=O)(=O)Nc3ccon3)cc2)c(C#N)c(-c2cccc(Br)c2)n1` was 87.3%; that for `NC(=O)NS(=O)(=O)c1ccc(N2N=C(C(F)(F)F)CC2c2cc(C(F)(F)F)cc(C(F)(F)F)c2)cc1` (stereo not given) was 38.4%. Next, `O=C(/C=C(\Nc1ccccc1)c1ccccc1)c1cn(-c2ccc([N+](=O)[O-])cc2)nn1`: 86.1%; `CCOC(=O)CCC(=O)O[C@H]1[C@H](O[C@@H]2[C@@H](C)[C@H](O[C@H]3C[C@@](C)(OC)[C@@H](O)[C@H](C)O3)[C@@H](C)C(=O)O[C@H](CC)[C@@](C)(O)[C@H](O)[C@@H](C)C(=O)[C@H](C)C[C@@]2(C)O)O[C@H](C)C[C@@H]1N(C)C`: 92.6%. As for `CCC(C)C1NC(=O)C(CCNCS(=O)(=O)O)NC(=O)C(NC(=O)C(CCNCS(=O)(=O)O)NC(=O)C(NC(=O)C(CCNCS(=O)(=O)O)NC(=O)CCCCC(C)C)C(C)O)CCNC(=O)C(C(C)O)NC(=O)C(CCNCS(=O)(=O)O)NC(=O)C(CCNCS(=O)(=O)O)NC(=O)C(C(C)CC)NC1=O` (stereo not given), the growth is 10.5%. For the molecule `Cn1cnc([N+](=O)[O-])c1Sc1nc(N)nc2nc[nH]c12`, the growth is 41.3%. Take `CC(C)Sc1nc(Cl)c(C#N)c(-c2ccc(F)cc2)n1`: the growth is 86.8%.

On to `COc1ccc(Cl)cc1Nc1nc(C(F)(F)F)ccc1C(=O)N/N=C/c1c(Cl)cccc1Cl`, for which the growth is 39.2%.

As to `CC1Cc2ccccc2N1C(=O)c1ccc(C(=O)c2ccccc2)cc1` (stereo not given), the growth is 77.3%. Turning to `O=[N+]([O-])c1ccc2[nH]cc(-c3c4ccccc4cc4[nH]c5ccc([N+](=O)[O-])cc5c34)c2c1`, the growth was 11.3%.

For the molecule `OCCN1CCN(CCCN2c3ccccc3Sc3ccc(C(F)(F)F)cc32)CC1`, the growth was 19.5%.
